# Hit rate of the full screen: of about 300,000 compounds, about 37,000 (12%) were called active. The full list was thinned out, with actives kept by preference. Unmarked numbers belong to inactive results. No stated cut-off is given here; in the data, active means max response mostly above about 13% (no sharp cut-off); inactive means mostly below about 14%.
# Assay: Cycloheximide Counterscreen for Small Molecule Inhibitors of Shiga Toxin; further: read at 38.3 µM for the half of the compounds with a filed dose; 0% is about no effect
# Conditions: cell reporter, cycloheximide protein synthesis inhibition counterscreen; active compounds read high
row,Structure (SMILES),max response
1,CC(C)(C)c1cnnn1-c1ccc([N+](=O)[O-])cc1,6.21%
2,Cc1ccccc1CN1CCC(C(=O)Nc2ccc(Oc3cccnc3)cc2)CC1,1.17%
3,COCc1cc(=O)[nH]c(SC)n1,-3.39%
4,CCOc1c(CNCc2ccc(C(=O)O)cc2)cccc1OC,-3.44%
5,O=C1C2C(c3ccccc3)CC=CC2C(c2ccoc2)N1Cc1ccccc1 (stereo not drawn),0.409%
6,O=C1CCCc2nn(-c3ccccc3)nc21,31.9% (active)
7,COc1cccc(C(=O)NNC(=O)c2cccc(F)c2)c1,26.6% (active)
8,Cc1ccc(C(=O)NNC(=O)c2cc3cc4ccccc4nc3s2)cc1,-2.84%
9,FC(F)(F)c1ccnc(Oc2ccc(C3=NCCS3)cc2)c1,42.3% (active)
10,COc1ccc(NC(=O)CCNC(=O)Cn2cnc3sc4c(c3c2=O)CCCC4)cc1OC,-3.75%
11,Cc1nonc1C(=O)N/N=C/c1ccc(O)cc1,37.3% (active)
12,O=c1cc(CN2CCN(S(=O)(=O)/C=C/c3ccccc3)CC2)c2ccc(O)cc2o1,-1.39%
13,COC(=O)CSc1nc2ccccc2c(=O)n1Cc1ccccc1,12.7%
14,COC(=O)c1c(NC(=O)CN2C(=O)NC(CCc3ccccc3)C2=O)sc2c1CCCCC2 (stereo not drawn),-2.51%
15,COc1ccc(OCCCCN2CCC(C)CC2)cc1,-5.4%
16,Cc1cc(N2CCN(c3ccccc3)CC2)nc(N2CCOCC2)n1,-2.2%
17,COC(=O)c1ccc(C(NC(=O)OCc2ccccc2)/C(F)=C/[C@@H](C)C(=O)O)cc1 (stereo partly drawn),6.37%
18,COc1ccc2c(c1)C=CC1(O2)N(CCO)c2ccccc2C1(C)C (stereo not drawn),26% (active)
19,O=C(/C=C/c1cnc2ccccc2n1)NC1CCCCCC1,49.7% (active)
20,Cc1ccc(C(=O)NC(=S)NCCN2CCOCC2)cc1,31.2% (active)
21,CC(=O)Oc1ccc(-c2nc3c(C)cccc3c(=O)o2)cc1,-4.07%
22,CC(=O)c1ccc(NC(=O)c2ccc3c(Cl)c4c(nc3c2)CCCC4)cc1,-0.107%
23,Cc1cc(NC(=O)CN2CCCCC2C)nc2c1c(=O)oc1ccccc12 (stereo not drawn),0.268%
24,CCC(=O)Nc1ccc2nc(C)n(Cc3ccccc3Cl)c(=O)c2c1,-0.377%

row,Structure (SMILES),max response
1,O=C(Nc1ccccc1Cl)NC1(C(=O)N2CCOCC2)CCCCC1,-1.76%
2,COc1ccc(Cl)cc1C(=O)NCC#N,-1.71%
3,Cc1ccc(OCC(=O)Nc2ccccc2C(=O)NC2CC2)cc1C,-1.62%
4,COc1ccc(C(CCN(Cc2ccc(OC)c(OC)c2)C(=O)CCl)c2ccccc2)cc1 (stereo not drawn),-1.89%
5,O=C(CN1CCN(c2ccc(F)cc2)CC1)Nc1cccc(C(F)(F)F)c1,11.8%
6,O=C(NC1CCCCC1)C1c2ccccc2C(=O)N1Cc1ccco1 (stereo not drawn),0.684%
7,CCOC(=O)[C@@H]1[C@H]2COc3cc(OC)ccc3[C@@H]2N2C(=O)N(c3cccc(C)c3)C(=O)[C@@]12C,-1.45%
8,Cc1ccc(OCC(=O)N2CCN(C(=O)c3cccnc3)CC2)cc1,-5.2%
9,COc1cccc(NS(=O)(=O)c2ccc(-c3coc(C)n3)cc2)c1,15.9%
10,O=C(O)C1CCN(C(=O)OCc2ccccc2)CC1,40.2% (active)
11,CCC(=O)Nc1cccc(C2=NOC3(C2)C[C@@H](C(N)=O)N(C(=O)c2cc([N+](=O)[O-])cc([N+](=O)[O-])c2C)C3)c1 (stereo partly drawn),3.34%
12,O=C(CSc1ncn[nH]1)Nc1nc(-c2cccc([N+](=O)[O-])c2)cs1,2.28%
13,CCCCN=C1C([N+](=O)[O-])=CC=C2C1=NC1(CCCCC1)N2O,4.25%
14,Cc1ccnc(Nc2nc3ccccc3s2)n1,55.1% (active)
15,O=C(Nc1ccc(F)cc1)c1cccnc1N1CCOCC1,-3.65%
16,COc1ccccc1NC(=O)C1CCCN(c2cc(C)nc3ncnn23)C1 (stereo not drawn),-3.74%
17,Cc1ccc(CC2CC(=O)N(c3cc(C)ccc3C)C2=O)cc1 (stereo not drawn),-1.67%
18,COc1ccc(C(=O)Nc2nc(-c3ccc(S(=O)(=O)N4CCOCC4)cc3)cs2)cc1,0.36%
19,CC1Cc2cc(/C(O)=C3\C(=O)C(=O)N(Cc4cccnc4)C3c3ccccc3F)ccc2O1 (stereo not drawn),-1.92%
20,COc1cccc(C(=O)Nc2cccnc2)c1OC,2.63%
21,COC(=O)c1ccc(S(=O)(=O)NCc2ccccc2)n1C,-1.21%
22,CCC(=O)Nc1nnc(S(=O)(=O)N(CC(C)C)c2ccccc2)s1,10.1%
23,Cc1ccc(SCCC(=O)Nc2cc(C)on2)cc1,5.3%
24,CCC(C)Sc1nnc(-c2c[nH]c3ccccc23)n1CCOC (stereo not drawn),-2.17%

row,Structure (SMILES),max response
1,COc1ccc(CNC(=O)COc2cccnc2[N+](=O)[O-])cc1,-2.66%
2,Cc1cccc(OCCC(=O)Nc2ccccc2C(N)=O)c1,12.6%
3,Cc1cccnc1NC(=O)CSc1nnc(COc2ccc(C(C)C)cc2)n1C,-8.69%
4,COc1ccc(CCn2c(NN=C3CCCC3)nc3c2c(=O)[nH]c(=O)n3C)cc1,0.589%
5,Cc1cccn2c(CN(C)C3CCCc4ccccc43)c(C(=O)N3CCOCC3)nc12 (stereo not drawn),-3.53%
6,CC(=O)c1ccc2c(c1)OCCOCCOc1ccc(C(C)=O)cc1OCCOCCO2,0.857%
7,CC(NCC(=O)Nc1cc(Cl)cc(Cl)c1)c1ccccc1 (stereo not drawn),-2.23%
8,O=C(NCc1ccccn1)c1ccc2nc(-c3ccco3)c(-c3ccco3)nc2c1,0.719%
9,CN(CCNC(=O)c1cc2c(-c3ccccc3F)nn(C)c2s1)C1CCCCC1,-2.34%
10,CCOC(=O)C1=C(O)CSC1=Nc1cccc(Cl)c1,-2.53%
11,Cc1cc(OCCN2CCCC2)cc(C(C)C)c1,-2.45%
12,Cc1cccc(C)c1NC(=O)CSc1nc2c([nH]1)c(=O)n(C)c(=O)n2C,-6.42%
13,Cc1ccccc1N1CCN(CC(=O)NCc2ccc(Cl)cc2)CC1,-1.19%
14,COc1ccccc1C(=O)Nc1ccc(NC(=O)c2ccco2)c(C)c1,10.8%
15,COc1ccc2[nH]c3nc(SCC(=O)NC4CC4)nnc3c2c1,-1.61%
16,C=CCN1C(=O)C(O)(CC(=O)c2ccccn2)c2ccccc21 (stereo not drawn),-4.4%
17,N#Cc1ccc(CSc2nnc(-c3ccccn3)n2-c2ccc(Cl)cc2)cc1,-3.26%
18,Cc1ccccc1-c1nnn(CC(=O)c2ccc(S(=O)(=O)N3CCCC3)cc2)n1,0.345%
19,Cc1nc(N2CCOCC2)nc2c1CCCC2,9.25%
20,C/C(=N\NC(=O)c1ccoc1C)c1ccccc1O,18.7% (active)
21,S=C(NNC(=S)NC1CC2C=CC1C2)NC1CC2C=CC1C2 (stereo not drawn),9.74%
22,NS(=O)(=O)c1ccc(NC(=O)COC(=O)c2ccco2)cc1,-1.96%
23,Cc1ccc(NC(=S)N(Cc2ccco2)C(C)c2cccs2)cc1 (stereo not drawn),15.6% (active)
24,COc1ccc(OCC(=O)NNC(=O)c2cccc(C)c2)cc1,-1.89%

row,Structure (SMILES),max response
1,CCc1c(C)nc2c(OC)cccc2c1Cl,10.5% (active)
2,COC(=O)C1CCN(C(=O)c2ccc3oc(Cc4ccc(Cl)cc4)nc3c2)CC1,-2.56%
3,CN(CC(=O)Nc1ccccc1[N+](=O)[O-])Cc1ccc(Br)cc1,7.65%
4,CCc1cc2c(=O)n(-c3ccccc3)c(SCC(=O)O)nc2s1,-0.568%
5,CCCCCCSc1nsc(N)n1,23.1% (active)
6,Cn1c(=O)[nH]c(=O)c2c1[nH]c(=S)n2Cc1ccccc1,-6.84%
7,O=C(N/N=C/c1ccc([N+](=O)[O-])cc1)c1c[nH]c2ccccc12,26.3% (active)
8,Cc1nc(-c2ccccc2)sc1-c1nc(-c2ccccc2)ncc1S(=O)(=O)c1ccccc1,1.01%
9,Cc1cc(C(=O)COc2ccccc2[N+](=O)[O-])c(C)n1-c1cccc(S(=O)(=O)N2CCOCC2)c1,0.979%
10,CC(=O)N1CCOc2ccc(S(=O)(=O)N3CCN(c4cccc(C(F)(F)F)c4)CC3)cc21,-4.21%
11,CC(O)c1cccc(NC(=O)Cc2cccc3ccccc23)c1 (stereo not drawn),-1.49%
12,CCc1c(O)nc(SCC(=O)N2CCCCC2)n(-c2ccccc2C)c1=O,-1.43%
13,O=C(Cn1ncc2c3ccccc3n(Cc3ccccc3)c2c1=O)NCCCN1CCOCC1,6.16%
14,CC(C)(C)C1CCC(=NNC(=O)c2ccc(Br)o2)CC1 (stereo not drawn),35.2% (active)
15,O=C(O)C(c1ccccc1)N1C(=O)/C(=C\c2ccc(-c3cccc(Cl)c3)o2)SC1=S (stereo not drawn),0.131%
16,NNC(=O)COc1ccc(C2SCCS2)cc1,5.31%
17,COc1ccccc1/C=C1\SC(=O)N(CCC(=O)N(C)C2CCS(=O)(=O)C2)C1=O (stereo not drawn),7.79%
18,CCn1cc(C(=O)NCc2ccc(OC)cc2OC)c(=O)c2ccc(C)nc21,-2.54%
19,O=C1c2ccccc2C(=O)c2c1cccc2N1CCN(Cc2ccccc2)CC1,1.13%
20,COc1ccc(NC(=O)c2cn(CCC#N)nc2-c2ccc([N+](=O)[O-])cc2)cc1,-3.78%
21,CCn1c(SCc2ccccc2)nc2c(c1=O)SCC2,-1.78%

# From PubChem BioAssay AID2314 (National Center for Advancing Translational Sciences (NCATS), 2010)
